Measured values reported in PubChem BioAssay.
Where “and” joins values, the source holds several entries; their conditions need not be identical. Equal values may be shown once. Calls of active or inactive are those of the source. Unless noted, no stated cut-off is given here; in the data, active means parasite load remaining mostly below about 12% (no sharp cut-off); inactive means mostly above about 10%.

Experiments:
[1] = hESC survival regulators, cell-based (AID 493140; call rule not given here;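 further: cells exposed to compounds for four days before counting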); settings: human embryonic stem cell survival screen; stronger effect = higher value
[2] = liver-stage malaria parasite growth inhibition, primary screen, cell-based, HepG2, luciferase luminescence, HepG2 viability (AID 624349);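 further: 100% = mean of DMSO negative control wells on the same plate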; settings: P. berghei liver stage in HepG2, luciferase luminescence, concentration not given here; parasite load remaining: stronger effect = lower value; viability: measured here: HepG2 viability without parasites
[3] = stimulators of nuclear beta-catenin in C2C12, primary screen, imaging, WNT3A-conditioned medium, mouse C2C12, NPC library (AID 1117326; in the data active means nuclear beta-catenin stimulation mostly above about 4.2%, no sharp cut-off; inactive means mostly below about 10%); settings: stronger effect = higher value
[4] = stimulators of insulin release from INS-1E, primary screen, cell-based, 5 mM glucose, NPC library (AID 1117329;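 active means compound raises insulin release from rat beta cells at 5 mM glucose, no numeric limit stated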); settings: rat INS-1E insulin secretion, at 10 µM, stronger effect = higher value
[5] = growth inhibition of GSK3B-pretreated HCT116 cells – cell-based, CellTiter-Glo, 0.2 to 20 µM (AID 1117336;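 active means compounds lowering colon cancer cell viability after pretreatment blocking the GSK3B kinase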); settings: HCT116 viability after GSK3B inhibitor, at 20 µM, stronger effect = higher value
[6] = inhibition of endothelial tube formation, primary screen, imaging, VEGF stimulated, CD31 staining, tube area, NPC library (AID 1117340;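 active means compound that reduces growth-factor-driven endothelial tube area in a mixed cell culture, no cutoff stated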); settings: VEGF-stimulated ADSC/ECFC co-culture, at 10 µM, stronger effect = higher value
[7] = glucagon-like peptide 1 release enhancers, primary assay, NCI-H716 cell line, NPC library (AID 1117341;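 active means compound raises GLP1 secretion from the human gut endocrine cells, with no numeric limit stated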); settings: NCI-H716 cells, at 10 µM, stronger effect = higher value
[8] = HCT116 colon cancer cell growth inhibition, primary screen, CellTiter-Glo luminescence, NPC library (AID 1117342;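 active means compounds that lower survival of HCT116 colon cancer cells in the luminescence readout, no numeric limit stated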); settings: at 20 µM (top of the series)
[9] = CellTiter-Glo luminescent readout of SW480 viability loss, NPC library primary (AID 1117343;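 active means compounds that lower viability of the colon cancer cells in the luminescence readout, with no numeric limit stated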); settings: CellTiter-Glo luminescence; at 20 µM (top of the series)
[10] = decreased DLD-1 cellular survival, CellTiter-Glo luminescent readout, NPC compound collection, primary HTS (AID 1117346;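 active means compounds that lower survival of DLD-1 colon cancer cells in the luminescence readout, no cutoff given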); settings: DLD-1 viability, CellTiter-Glo luminescence; at 20 µM (top of the series)
[11] = differential killing of epithelial or mesenchymal cells, primary screen, imaging, PC-3E GFP, TEM4-18 mCherry, co-culture (AID 1345086;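 active means compounds killing one labelled cell type while sparing the other, by normalised counts and ratio limits, not self-fluorescent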;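 on all read-outs here: cells exposed to compound for 72 h before imaging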;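 on red/green cell ratio (normalised): normalised mesenchymal count divided by normalised epithelial count so high means epithelial killing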); settings: imaging cell counts, at 1 µM; for red/green cell ratio (normalised): actives lie on both sides
[12] = tested on: Aerobactin synthetase IucA (Klebsiella pneumoniae hvKP1); assay: Biochemical IucA enzyme inhibition primary screen of the Spectrum library (AID 1346200; call rule not given here;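 further: 100% = wells without compound and 0% = wells lacking enzyme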); settings: malachite green pyrophosphate, A620, at 8 µM, stronger effect = lower value
[13] = sensitizers of A549 cells to miR-34 induction, primary screen, imaging, A549 dox-inducible miR-34, nuclei and caspase counts (AID 1347080;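 active means compounds whose cell count with miR-34 switched on is under 0.7 times the count with it off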); settings: A549 miR-34 inducible, Hoechst nuclei count, 48 h
[14] = survival rescue of mitochondrial mutant cells in low glucose, primary screen, MELAS cybrids, Rieske KO mouse fibroblasts, CellTiter-Glo (AID 1508586;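 active means mean z-score across replicates of 1.96 or higher in either the MELAS or the Rieske mutant cell line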;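 further: z relative to plate mean and SD of compound and empty wells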)
[15] = target: NAD(+) hydrolase SARM1 (Homo sapiens) (UniProt Q6SZW1); assay: SARM1 TIR NADase inhibitors, cell lysate, NAD-Glo luminescence (AID 1508614;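 active means compound whose remaining NAD level is above about 45 nM, limit read from the data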); settings: SAM-TIR HEK293T lysate NADase, at 1 µM, stronger effect = higher value
[16] = target: Mitogen-activated protein kinase 7 (Homo sapiens) (UniProt Q13164); assay: ERK5 transactivation activators in reporter cells, primary screen, cell-based, HTS (AID 1508626;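 active means luciferase signal above three times the same-plate solvent-only control wells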;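 further: luciferase driven by Gal4-ERK5 fusion binding five Gal4 sites before minimal TATA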); settings: HeLa Gal4-ERK5 transactivation, 18 h, at 5 µM, stronger effect = higher value
[17] = viability rescue of complex I mutant cybrids, primary screen, cell-based, galactose medium, ATP luminescence (AID 1645843;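 active means z-score of at least 1.8 in each of two replicates, scored against plate mean and spread of sample wells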;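 further: positive z means more ATP and so rescue of galactose-driven cybrid death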); settings: complex I mutant cybrid cells, 72 h, stronger effect = higher value
[18] = tested on: Aerobactin synthetase IucA (Klebsiella pneumoniae, hypervirulent); assay: IucA enzyme inhibition, biochemical, LOPAC library, absorbance readout (AID 1346212; call rule not given here;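 further: 100% = no compound wells and 0% = no enzyme wells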); settings: IucA enzyme assay, absorbance (OD) readout; stronger effect = lower value; concentration not given here
[19] = measured here: epithelial PC-3E GFP cell survival
[20] = measured here: mesenchymal TEM4-18 mCherry cell survival
[21] = measured here: relative caspase fold change +Dox/-Dox
[22] = measured here: total cells with miR-34 induction, stronger effect = lower value
[23] = measured here: total cells without miR-34 induction
[24] = MELAS cybrid survival, CellTiter-Glo 48 h, stronger effect = higher value
[25] = Rieske KO mouse fibroblast survival, CellTiter-Glo 72 h

NAD(+) hydrolase SARM1 (Homo sapiens), sequence (Q6SZW1 whole entry, looked up, the tested form may be a part): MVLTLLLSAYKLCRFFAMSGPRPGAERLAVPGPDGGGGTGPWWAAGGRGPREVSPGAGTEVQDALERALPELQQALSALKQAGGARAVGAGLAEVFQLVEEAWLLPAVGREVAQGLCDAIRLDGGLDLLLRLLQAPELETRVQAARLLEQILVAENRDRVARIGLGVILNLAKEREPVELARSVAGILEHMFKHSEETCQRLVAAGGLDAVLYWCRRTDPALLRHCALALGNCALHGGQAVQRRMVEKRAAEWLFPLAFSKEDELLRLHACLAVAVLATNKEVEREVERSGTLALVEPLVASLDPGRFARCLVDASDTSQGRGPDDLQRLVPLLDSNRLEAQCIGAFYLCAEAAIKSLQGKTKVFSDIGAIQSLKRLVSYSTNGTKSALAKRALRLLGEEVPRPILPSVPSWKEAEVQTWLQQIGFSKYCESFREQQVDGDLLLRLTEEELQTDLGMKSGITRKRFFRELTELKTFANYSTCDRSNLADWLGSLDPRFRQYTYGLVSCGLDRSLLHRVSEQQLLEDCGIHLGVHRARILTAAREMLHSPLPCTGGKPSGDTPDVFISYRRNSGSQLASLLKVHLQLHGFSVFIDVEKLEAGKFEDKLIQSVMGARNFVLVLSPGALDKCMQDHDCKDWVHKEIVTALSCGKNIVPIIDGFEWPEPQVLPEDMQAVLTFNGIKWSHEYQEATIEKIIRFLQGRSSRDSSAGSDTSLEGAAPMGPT
Mitogen-activated protein kinase 7 (Homo sapiens), sequence (Q13164 whole entry, looked up, the tested form may be a part): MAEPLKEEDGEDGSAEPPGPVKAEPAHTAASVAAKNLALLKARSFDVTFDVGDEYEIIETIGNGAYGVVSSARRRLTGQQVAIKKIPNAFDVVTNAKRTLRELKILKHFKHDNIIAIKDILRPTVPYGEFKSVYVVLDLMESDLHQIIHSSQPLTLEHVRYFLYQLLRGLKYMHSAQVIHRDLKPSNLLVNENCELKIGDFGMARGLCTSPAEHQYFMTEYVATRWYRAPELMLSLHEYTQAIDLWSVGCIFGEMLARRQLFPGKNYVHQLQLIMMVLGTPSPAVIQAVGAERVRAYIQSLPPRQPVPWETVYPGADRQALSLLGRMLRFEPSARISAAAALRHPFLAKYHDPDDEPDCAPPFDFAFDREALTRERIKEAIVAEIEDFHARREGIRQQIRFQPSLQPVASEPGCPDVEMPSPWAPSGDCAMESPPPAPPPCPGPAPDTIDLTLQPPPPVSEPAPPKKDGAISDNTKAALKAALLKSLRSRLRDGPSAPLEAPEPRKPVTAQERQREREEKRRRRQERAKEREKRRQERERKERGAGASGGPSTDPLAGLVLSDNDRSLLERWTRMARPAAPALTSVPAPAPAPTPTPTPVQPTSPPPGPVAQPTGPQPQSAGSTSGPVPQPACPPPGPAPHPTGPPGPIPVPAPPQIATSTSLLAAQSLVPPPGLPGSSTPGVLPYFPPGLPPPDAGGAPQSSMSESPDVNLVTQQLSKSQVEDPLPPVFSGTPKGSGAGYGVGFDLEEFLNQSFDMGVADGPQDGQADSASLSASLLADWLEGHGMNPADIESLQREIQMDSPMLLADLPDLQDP

CN(C)C(=O)Oc1cc(OC(=O)N(C)C)cc(C(O)CNC(C)(C)C)c1 (centres undefined)
survival [1]: 12.5 (inactive)
parasite load remaining [2]: 140% (inactive) and 77.2% (inactive) and 45.2% (inactive)
viability [2]: 97.8% and 75.7% and 103%
nuclear beta-catenin stimulation ([3]; at 10 µM): 0.1% (inactive)
nuclear beta-catenin stimulation ([3]; stimulation, at 2 µM): 4.2%
insulin secretion stimulation [4]: 0.9% (inactive)
viability decrease [5]: -5.7% (inactive)
tube area decrease [6]: -4% (inactive)
GLP1 secretion stimulation [7]: 12.7% (inactive)
inhibition of viability [8]: -0.23% (inactive)
viability decrease (inhibition) [9]: -17% (inactive)
viability decrease (inhibition) [10]: -13% (inactive)
red/green cell ratio (normalised) [11]: 0.71 (inactive)
normalised cell number [11, 19]: 1.3
normalised cell number [11, 20]: 0.92
activity remaining [12]: 118% (inactive)
fold change ([13]; stronger effect = lower value): 0.804 (inactive) and 0.911 (inactive) and 0.913 (inactive)
fold change [13, 21]: 1.26 and 0.519 and 1.12
cell count [13, 22]: 8290 and 8600 and 10000
cell count [13, 23]: 10300 and 9440 and 11000
z-score [14, 24]: -0.119 (inactive) and 0.142 (inactive) and -0.358 (inactive)
z-score [14, 25]: -0.285 and -0.41 and -0.25
remaining NAD [15]: 10 nM (inactive)
luciferase signal [16]: 80 AU (inactive)
z-score [17]: 0.805 (inactive)

c1ccc2c(c1)OCC(C1=NCCN1)O2 (centres undefined)
survival [1]: 1.58 (inactive)
parasite load remaining [2]: 48.2% (inactive) and 42.6% (inactive)
viability [2]: 92.9% and 100%
nuclear beta-catenin stimulation ([3]; at 10 µM): 5.9% (inactive)
nuclear beta-catenin stimulation ([3]; stimulation, at 2 µM): -1.4%
insulin secretion stimulation [4]: 2.3% (inactive)
viability decrease [5]: 14.1% (inactive)
tube area decrease [6]: -4.8% (inactive)
GLP1 secretion stimulation [7]: 0.1% (inactive)
inhibition of viability [8]: 17.5% (inactive)
viability decrease (inhibition) [9]: 33.2% (inactive)
viability decrease (inhibition) [10]: -3.9% (inactive)
red/green cell ratio (normalised) [11]: 0.85 (inactive)
normalised cell number [11, 19]: 1.22
normalised cell number [11, 20]: 1.03
remaining activity [18]: 109% (inactive)
z-score [14, 24]: 0.698 (inactive) and 0.759 (inactive)
z-score [14, 25]: -0.433 and -0.198
remaining NAD [15]: 10 nM (inactive)
z-score [17]: -1 (inactive) and -0.91 (inactive) and -1.57 (inactive)

Nc1nc(N)nc(NC2CC2)n1
nuclear beta-catenin stimulation ([3]; at 10 µM): 0.9% (inactive)
nuclear beta-catenin stimulation ([3]; stimulation, at 2 µM): 2.8%
insulin secretion stimulation [4]: -1.3% (inactive)
viability decrease [5]: -16.8% (inactive)
tube area decrease [6]: 5.4% (inactive)
GLP1 secretion stimulation [7]: 2.4% (inactive)
inhibition of viability [8]: 2.07% (inactive)
viability decrease (inhibition) [9]: -5.7% (inactive)
viability decrease (inhibition) [10]: -8.2% (inactive)
red/green cell ratio (normalised) [11]: 0.97 (inactive)
normalised cell number [11, 19]: 1
normalised cell number [11, 20]: 0.96
fold change ([13]; stronger effect = lower value): 0.94 (inactive) and 0.918 (inactive)
fold change [13, 21]: 0.828 and 0.774
cell count [13, 22]: 8490 and 8320
cell count [13, 23]: 9030 and 9070
z-score [14, 24]: -0.201 (inactive)
z-score [14, 25]: -0.194
remaining NAD [15]: 10 nM (inactive)

Oc1cccc2cccnc12
parasite load remaining [2]: 64.5% (inactive) and 25.4% (inactive)
viability [2]: 53.5% and 57.1%
nuclear beta-catenin stimulation ([3]; at 10 µM): 6.4% (inactive)
nuclear beta-catenin stimulation ([3]; stimulation, at 2 µM): 0.8%
insulin secretion stimulation [4]: -1% (inactive)
viability decrease [5]: -3.1% (inactive)
tube area decrease [6]: -4.7% (inactive)
GLP1 secretion stimulation [7]: 81.5% (active)
inhibition of viability [8]: 8.1% (inactive)
viability decrease (inhibition) [9]: 68.4% (active)
viability decrease (inhibition) [10]: 53.9% (active)
red/green cell ratio (normalised) [11]: 1.03 (inactive)
normalised cell number [11, 19]: 0.9
normalised cell number [11, 20]: 0.93
activity remaining [12]: 111% (inactive)
fold change ([13]; stronger effect = lower value): 0.857 (inactive)
fold change [13, 21]: 0.864
cell count [13, 22]: 8140
cell count [13, 23]: 9500
remaining NAD [15]: 10 nM (inactive)
